Env fusion inh – inhibitors of HIV-1 Env-driven cell-cell fusion, primary screen, HeLa-JRFL effector, CEM21 target cells, luciferase; inhibition, % at 12.3 µM; 360,000 compounds, 1.1% hits;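 active = mean replicate inhibition score of at least 50 and every replicate individually at or above 50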;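 also: 0% = plate neutral controls and 100% = maraviroc near 300 nM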
ALR inh – inhibitors of human ALR sulfhydryl oxidase, primary screen, biochemical, H2O2 detection, HRP-luminol luminescence, single point; AID 485317, 2010; inhibition, % (test concentration not listed); 290,000 compounds, 3.8% hits; purified ALR, DTT oxidation; FAD-linked sulfhydryl oxidase ALR (Homo sapiens), P55789;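 active = mean replicate inhibition above about 79%, with every replicate also reaching it, limit read from the data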
Target sequence (P55789 whole entry, looked up): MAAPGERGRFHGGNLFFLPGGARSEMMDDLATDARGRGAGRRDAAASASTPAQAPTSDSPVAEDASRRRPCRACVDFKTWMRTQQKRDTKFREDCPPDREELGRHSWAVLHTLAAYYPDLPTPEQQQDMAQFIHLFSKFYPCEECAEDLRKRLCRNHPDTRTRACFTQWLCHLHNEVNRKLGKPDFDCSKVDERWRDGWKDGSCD
F508del corr – F508del CFTR correction, initial screen, CFBE line, single point. CFBE cells, YFP halide quenching; stimulated with forskolin plus potentiator P3; % fluorescence drop versus neutral controls. activity (quench increase), % at 7.58 µM. AID 720511, 2013. 350,000 compounds, 0.36% hits;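 active = mean added fluorescence quench of at least 8% versus neutral control, with both replicates also reaching 8%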;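 also: cells transiently co-express mutant CFTR-F508del with the halide-sensitive YFP; corrector assay measuring rescue of mutant channel to the surface after 24 h compound exposure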
NSD2 inh – NSD2 histone methyltransferase inhibitors, primary screen, biochemical, AlphaScreen, single concentration, set 2. NSD2 peptide methylation, 120 min. inhibition, % at 12.5 µM. 310,000 compounds, 0.54% hits. AID 743445, 2014; in the data active = inhibition above about 50%
CASP6 VEID inh – human caspase-6 inhibitors, primary screen, biochemical, VEID-R110 fluorescence, single point, set 2 | P55212 | purified caspase-6, Z-VEID-R110 cleavage fluorescence | inhibition, % at 12.5 µM | 350,000 compounds, 0.53% hits;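 active = mean inhibition across replicates at least about 35%, with every replicate also reaching that limit, limit read from the data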;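 also: 0% = median of neutral control wells and 100% = no fluorescence left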
PglD DTNB – C. jejuni PglD acetyltransferase inhibitors, primary screen, biochemical, DTNB colorimetric, single point; purified PglD enzyme, DTNB colorimetric CoA detection; 360,000 compounds, 0.098% hits; inhibition, % at 12.5 µM; UDP-N-acetylbacillosamine N-acetyltransferase PglD (Campylobacter jejuni); AID 602405, 2012; in the data active = inhibition above about 16%, passing the limit was not always enough
Active calls of the source: *; [ ] = dose if it differs, or a comment. In the library only some 4.1% were active in any assay of this set; here they are far more common.

For C[C@@H]1CN([C@@H](C)CO)C(=O)c2cccc(NC(=O)c3ccncc3)c2O[C@H]1CN(C)Cc1ccc(C(=O)O)cc1 the results were F508del corr 0.3, CASP6 VEID inh 3.3 and PglD DTNB 0.7.
Screening CN(C(=O)c1ccc(F)cc1)c1ccc(OCC(=O)Nc2ccccc2C(=O)O)cc1 returned Env fusion inh 4.1, ALR inh -6.5, F508del corr -2.4, NSD2 inh -2.9, CASP6 VEID inh 3.5 and PglD DTNB 0.2.
Screening C[C@@H]1CN([C@H](C)CO)C(=O)c2cc(NC(=O)Cn3cnnn3)ccc2O[C@H]1CN(C)S(=O)(=O)c1ccc(Cl)cc1 returned Env fusion inh -9.1[16.7 µM], F508del corr -2.5 and CASP6 VEID inh 1.1.
C[C@@H]1CCCCO[C@@H](CN(C)Cc2ccc3c(c2)OCO3)[C@H](C)CN([C@@H](C)CO)C(=O)c2cc(N(C)C)ccc2O1 was read as Env fusion inh -3.7[16.7 µM], F508del corr -2.7, CASP6 VEID inh -7.2 and PglD DTNB 0.6.
`CCC(C)NC(=O)c1ccccc1NC(=O)c1ccc(CSc2ccc(C)cc2)cc1` (configuration not stated) gave ALR inh 99.5*, F508del corr 0.9, NSD2 inh -7.7, CASP6 VEID inh 0.2 and PglD DTNB -2.5.
`O=C(Nc1ccc(N2CCOCC2)cc1)C1CC(O)CN1S(=O)(=O)c1ccc(Cl)cc1` (configuration not stated) gave Env fusion inh 15.9, ALR inh 78.0*, F508del corr -0.3, NSD2 inh 4.4 and CASP6 VEID inh 2.6.
For COc1ccc2c3c(n(C)c2c1)[C@H](CO)NCC31CN(Cc2cc(-c3ccccc3)on2)C1 the results were F508del corr 3.8.
`Clc1ccccc1N/N=C/c1ccc2c(c1)OCO2` gave Env fusion inh -29.5, ALR inh 99.0*, NSD2 inh 3.4, CASP6 VEID inh -2.9 and PglD DTNB 1.1.
O=C(O)[C@H]1[C@H](CO)[C@H]2Cn3c(ccc(/C=C/c4ccccc4)c3=O)[C@H]2N1Cc1ccc2c(c1)OCO2 was read as Env fusion inh -29.9[16.7 µM], CASP6 VEID inh 1.1 and PglD DTNB -1.6.
`COc1cc(/C=N/Nc2nc3ccccc3[nH]2)cc(OC)c1O` gave ALR inh 99.4* and NSD2 inh 11.3.
Screening O=C(N/N=C/c1cccc(O)c1)c1csc2ccccc12 returned ALR inh 33.4, NSD2 inh 0.4 and PglD DTNB -0.3.
For CCC(CO)n1c(SCc2cc(=O)oc3cc(C)ccc23)nc2ccccc2c1=O (configuration not stated) the results were Env fusion inh -18.9, ALR inh 98.7*, NSD2 inh -0.9 and PglD DTNB 1.9.
C[C@@H]1CN([C@@H](C)CO)C(=O)c2cc(-c3cccc(C#N)c3)cnc2O[C@H]1CN(C)C(=O)C1CCC1 was read as Env fusion inh 8.1[16.7 µM], F508del corr 1.0, CASP6 VEID inh -1.4 and PglD DTNB -0.5.
`Cc1cc(C(=O)NNc2ccccc2F)no1` gave Env fusion inh 3.1, ALR inh 98.8*, F508del corr 0.9, NSD2 inh -1.9, CASP6 VEID inh 1.9 and PglD DTNB -4.9.
Screening Cc1ccc2c(CN3CCC(C(N)=O)CC3)cc(=O)oc2c1C returned Env fusion inh 12.5, ALR inh 94.7*, F508del corr -0.1, NSD2 inh 1.5, CASP6 VEID inh -0.3 and PglD DTNB -4.7.
For CC(Oc1ccc(F)cc1)c1nnc(SCC(=O)N(c2ccccc2)C2CCS(=O)(=O)C2)o1 (configuration not stated) the results were Env fusion inh 45.4, F508del corr -1.3, NSD2 inh -1.7, CASP6 VEID inh 2.0 and PglD DTNB -7.1.
For CCOc1cc(/C=C(\C#N)C(N)=O)ccc1OS(=O)(=O)c1ccccc1 the results were Env fusion inh 4.2, ALR inh 97.9*, NSD2 inh -1.5 and PglD DTNB 8.3.
COc1ccc(OC)c(NC(=O)CN=[N+]=[N-])c1 was read as Env fusion inh 0.9[16.7 µM], F508del corr -1.1 and CASP6 VEID inh -1.5.
Screening COC(=O)/C=C/c1ccccc1S(=O)(=O)N(Cc1ccccc1)Cc1ccco1 returned Env fusion inh -209.1, ALR inh 10.9, F508del corr 8.3* and PglD DTNB 0.6.
